Results: PubChem BioAssay (NCI)
Compounds without any hit were thinned out: in the full panel of roughly 79,000, 15% have a hit. No stated cut-off is given here; in the data, active means growth inhibition above about 70%; inactive means the rest.

Assays:
[1] = NCI Yeast Anticancer Drug Screen. Data for the rad50 strain (AID 155);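 further: 0% = growth of vehicle-only cultures of the same strain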; conditions: S. cerevisiae rad50 strain growth inhibition; at 50.0 µM; stronger effect = higher value
In short: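 Genetically altered yeast (DNA repair pathway); compound treatment; growth inhibition vs vehicle ctrl.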

[2] = NCI Yeast Anticancer Drug Screen. Data for the mec2-1 strain (AID 157); conditions: S. cerevisiae mec2-1 strain, at 50.0 µM, stronger effect = higher value
In short: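 Yeast mec2-1 mutant treated with compound. Readout: growth inhibition vs vehicle controls.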

[3] = NCI Yeast Anticancer Drug Screen. Data for the sgs1 mgt1 strain (AID 161);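 further: 0% = growth of cultures given vehicle only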; conditions: S. cerevisiae sgs1 mgt1 strain, at 50.0 µM, stronger effect = higher value
In short: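 Read-out: growth inhibition vs vehicle controls. Cells: mutant yeast strain deficient in DNA damage repair.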

[4] = NCI Yeast Anticancer Drug Screen. Data for the cln2 rad14 strain (AID 165);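 further: 0% = growth equal to vehicle treated cultures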; conditions: S. cerevisiae cln2 rad14 strain, at 50.0 µM, stronger effect = higher value
In short: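 cln2 rad14 yeast strain; compound exposure; growth inhibition read vs vehicle controls.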

[5] = NCI Yeast Anticancer Drug Screen. Data for the bub3 strain (AID 167); conditions: S. cerevisiae bub3 mutant strain, at 50.0 µM, stronger effect = higher value
In short: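 Yeast carrying a defined mutation is treated with each compound, and growth is compared with that of vehicle-exposed cells to give inhibition.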

[6] = NCI Yeast Anticancer Drug Screen. Data for the mlh1 rad18 strain (AID 175); conditions: S. cerevisiae mlh1 rad18 strain growth inhibition; at 50.0 µM; stronger effect = higher value
In short: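 Yeast w/ defined DNA-repair lesions; compound exposure; growth vs vehicle controls → % inhibition.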

Measured: growth inhibition

CSC(C(O)C(O)C(O)C(O)CO)n1cnc2c(=S)nc[nH]c21 (stereo unspecified)
inactive: [1] 1.1% | [2] 5.7% | [3] 5.75% | [4] 19.6% | [5] 11.3% | [6] 9%

Cc1[nH]c2ccccc2c1-c1cc(-c2cc(-c3c(C)[nH]c4ccccc34)nc(N)n2)nc(N)n1
inactive: [1] -12.9% | [2] 8.95% | [3] -25.8% | [4] 3.05% | [5] -11.3% | [6] -1.95%

CCc1c(C)c(C)c(C)c(C)c1C(C)=O
inactive: [1] -5% | [2] -22.4% | [3] -7.35% | [4] 20.1% | [5] 6.4% | [6] -26.6%

CCCOC(=O)C(CC)CC(C)C (stereo unspecified)
inactive: [1] -4.95% | [2] 2.85% | [3] -4% | [4] -22.7% | [5] 9.35% | [6] 14.8%

O=C(Nc1ccccc1CCl)Nc1ccccc1CCl (tested in a mixture with another compound)
inactive: [1] 7.6% | [2] 3.35% | [3] -11.4% | [4] 3.65% | [5] -4.1% | [6] 15.4%

CC(C)C(/C=C/c1ccc(Br)cc1)=N\NC(N)=O
inactive: [1] -14.1% | [2] -29.2% | [3] -40.8% | [4] -13.9% | [5] -18.1% | [6] -18.9%

CC(C)c1ccc(OCC2CCCO2)cc1 (stereo unspecified)
inactive: [1] 37.4% | [2] 0.95% | [3] 39% | [4] 41.7% | [5] 28.9% | [6] 27.4%

O=C1Nc2ccccc2Nc2nc3cccccc-3c21
inactive: [1] 9.85% | [2] -15.2% | [3] -2.4% | [4] 16.8% | [5] -6.6% | [6] -13.8%

CSc1ncnc2ncn(C)c12
inactive: [1] 11.9% | [2] -2.6% | [3] 4.4% | [4] -9.95% | [5] 3.25% | [6] 1.75%

CCN(CC)C(=O)N1CCN(c2ccccc2)CC1
inactive: [1] -1.4% | [2] 12.3% | [3] -4.95% | [4] 5.65% | [5] 3.45% | [6] -23.8%

COc1cc2c(c(Cl)c1OC)CCN(C)CC2c1ccccc1 (stereo unspecified)
inactive: [1] -5.25% | [2] -15.3% | [3] -13.9% | [4] -9.5% | [5] -1.45% | [6] 1.85%

COc1cc(CC2C(=O)NC(=O)NC2=O)ccc1OCc1ccccc1
inactive: [1] 17.8% | [2] -7.75% | [3] -5.1% | [4] -19.4% | [5] -21.4% | [6] -47%

CSCC[C@H]1C(=O)N=C(N)N1C(=O)OCc1ccccc1
inactive: [1] -5.7% | [2] 3.85% | [3] 3.6% | [4] -9.6% | [5] -2.75% | [6] 12.8%

COSCCCC(C)=O
inactive: [1] 25.5% | [2] 4% | [3] -5.15% | [4] 13.8% | [5] 6.55% | [6] 13.8%

Cc1nc([N+](=O)[O-])cn1/C=C/Cn1cc([N+](=O)[O-])nc1C
inactive: [1] -3.25% | [2] -18.9% | [3] 5% | [4] 6.65% | [5] -25.7% | [6] 4.8%

O=C(c1ccccc1)[C@@H]1C[C@H](Sc2ccccc2)c2cc(Cl)ccc2N1
inactive: [1] 39.7% | [2] -10.5% | [3] 4.1% | [4] 23.8% | [5] 0.8% | [6] -3.5%

ONc1cnc2ccccc2n1
inactive: [1] -34.9% | [2] -30.4% | [3] -3.5% | [4] -49.2% | [5] -4.8% | [6] 0.4%

COc1ccc2c(c1OC)C(=O)OC2(O)C1=NCCc2cc3c(cc21)OCO3 (stereo unspecified)
inactive: [1] 19% | [2] -7.25% | [3] 8.1% | [4] 21.3% | [5] 4.05% | [6] 13.2%

CC12CCC3c4ccc(Cc5ccc([N+](=O)[O-])cc5)cc4CCC3C1CCC2=O (stereo unspecified)
inactive: [1] 32.6% | [2] 9.2% | [3] 10.8% | [4] 19.7% | [5] 1.05% | [6] 25.6%

CC1C/C=C2\CSC(NC(=O)/C3=C\N(C/C=C/C=C/C(O)CC(O)CC(=O)N3)C2=O)C(=O)O1 (stereo unspecified)
inactive: [1] 13.7% | [2] 11.7% | [3] 22.2% | [4] 19% | [5] 17.5% | [6] 18.2%

OC1(c2ccc(C3(O)C(c4ccccc4)=C(c4ccccc4)C(c4ccccc4)=C3c3ccccc3)cc2)C(c2ccccc2)=C(c2ccccc2)C(c2ccccc2)=C1c1ccccc1
inactive: [1] 5.6% | [2] -1.75% | [3] -1.7% | [4] -6.6% | [5] -2.15% | [6] 9.85%

Oc1cc(OCCCc2ccc(F)cc2)cc2ccc3ccccc3c12
inactive: [1] 50.5% | [2] 43.5% | [3] 20.8% | [4] -32.5% | [5] 54% | [6] 43.1%

CN(C)CCCNc1nc2cc(Cl)ccc2o1
inactive: [1] -7.1% | [2] -9.85% | [3] -5.7% | [4] -38.6% | [5] 6.7% | [6] -2.4%

O=C(CO)c1ccccc1
inactive: [1] -11.9% | [2] 10.3% | [3] -3.8% | [4] 25.6% | [5] 4% | [6] 19.6%

O=C1c2ccccc2C(=O)N1CCCSc1ccc(F)cc1
inactive: [1] 32.8% | [2] -9.5% | [3] 28.4% | [4] 3.5% | [5] 15.3% | [6] 36.2%

O=Nc1ccc(O)cc1O
inactive: [1] 16.9% | [2] 2.5% | [3] 1.15% | [4] -38.6% | [5] 33.3% | [6] 19.1%

CCCOC(=O)Nc1cccc2ccccc12
inactive: [1] 0.65% | [2] -9.3% | [3] 12.5% | [4] -62.4% | [5] -21.8% | [6] -17.2%

COC1CC(C)OC(OC2C(C)/C=C/C(=O)OC(C)C(COC3OC(C)C(O)C(OC)C3OC)C3OC3/C=C/C(=O)C(C)(O)CC2C)C1O (stereo unspecified)
inactive: [1] 1.55% | [2] -5.25% | [3] 3.55% | [4] 1.5% | [5] 5.25% | [6] 5%

C#CCSC(=N)N
inactive: [1] 5.4% | [2] -6.9% | [3] 8.9% | [4] 5.2% | [5] 8.8% | [6] 5.75%

CC(C)(C)c1ccc(OCCCl)c(Cl)c1
inactive: [1] 2.35% | [2] -2.45% | [3] 33.7% | [4] -41.9% | [5] 0.75% | [6] 6.3%

Cc1cccc(NC(=O)CSc2nnc(-c3ccc(N=Cc4ccc(Cl)cc4)cc3)o2)c1
inactive: [1] 6.3% | [2] -24.1% | [3] 9.25% | [4] -42.5% | [5] 6.8% | [6] 14.7%

CCc1cc2ccccc2oc1=O
inactive: [1] -1.1% | [2] 3.65% | [3] 0.1% | [4] -18.1% | [5] 1.55% | [6] -5.85%

Oc1c(Cl)cc(Cl)cc1/C=N/c1nc(-c2ccc(Cl)cc2)cs1
inactive: [1] 52.1% | [2] 26.1% | [3] 61.3% | [4] 28.1% | [5] 38.8% | [6] 35%

C[C@H]1CCCCC[C@@H]2CC(=O)CC2C(=O)CCC(=O)O1 (stereo partly specified)
inactive: [1] 17.6% | [2] -4.25% | [3] -10.6% | [4] 8.05% | [5] -8.85% | [6] 12.7%

Cc1c(Cl)cccc1NC(=O)Oc1ccc(F)cc1Cl
inactive: [1] -1.4% | [2] -3.1% | [3] -2.3% | [4] 7.35% | [5] 17.6% | [6] -4.55%

CN(CC(=O)NC(=O)c1ccccc1)Cc1ccccc1
inactive: [1] -1.7% | [2] -9.25% | [3] 3.95% | [4] -37% | [5] 3.55% | [6] -7.8%

Cc1ccc(S(=O)(=O)NC(=O)NC23CC4CC(CC(F)(C4)C2)C3)cc1
inactive: [1] 37.9% | [2] 21.4% | [3] -13.6% | [4] 9.5% | [5] 13.8% | [6] 2.1%

NC(=O)Nc1ccc([N+](=O)[O-])cc1
inactive: [1] 4.65% | [2] -2.9% | [3] -2.6% | [4] -51.6% | [5] -11.9% | [6] 2.05%

O=c1[nH]c2cc([N+](=O)[O-])ccc2c2ccc(Cl)cc12
inactive: [1] 57.4% | [2] 0% | [3] 4.85% | [4] 2.75% | [5] 6.5% | [6] 27.6%

CC1(C)N=C(N)N=C(N)N1c1ccc(-c2ccccc2)cc1
inactive: [1] 2.95% | [2] 0.9% | [3] 20.5% | [4] -0.75% | [5] 32.5% | [6] 19.5%

CCCS(CCC)=NS(=O)(=O)c1ccc(C)cc1
inactive: [1] -6.75% | [2] -0.7% | [3] 0.6% | [4] -0.8% | [5] 11.6% | [6] -9.65%
